# Unmarked numbers belong to inactive results. Active and inactive are the calls of the source.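 Rule for the calls, unless noted: active = normalized viability below 100% at a tested concentration; inactive = the rest.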
# Columns and labels:
# [1] = drug combination growth inhibition, ovarian cancer – cell-based, oncology-focused library, rucaparib conditional, profiling panel (AID 1508598); conditions: patient-derived ovarian cancer cells, CellTiter-Glo viability, 144 h, hits give low values
# [2] = molecular target: NAD(+) hydrolase SARM1 (Homo sapiens) (UniProt Q6SZW1); experiment: blocking NAD cleavage by SARM1 SAM-TIR – cell lysate, NAD-Glo luminescence (AID 1508614;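 active = compound whose remaining NAD level is above about 45 nM, limit read from the data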;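 note: higher remaining NAD means stronger inhibition of SARM1 NADase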); conditions: SAM-TIR HEK293T lysate NADase, at 1 µM, hits give high values
# [3] = at 0.000305 µM, OCI-C5x cells, with rucaparib 10 µM, 100% = cells with rucaparib alone
# [4] = at 0.000305 µM, OCI-C5x cells, without rucaparib
# [5] = at 0.000305 µM, OCI-P5x cells, with rucaparib 20 µM, 100% = cells with rucaparib alone
# [6] = at 0.000305 µM, OCI-P5x cells, without rucaparib
# [7] = at 0.00122 µM, OCI-C5x cells, with rucaparib 10 µM, 100% = cells with rucaparib alone
# [8] = at 0.00122 µM, OCI-C5x cells, without rucaparib
# [9] = at 0.00122 µM, OCI-P5x cells, with rucaparib 20 µM, 100% = cells with rucaparib alone
# [10] = at 0.00122 µM, OCI-P5x cells, without rucaparib
# [11] = at 0.00488 µM, OCI-C5x cells, with rucaparib 10 µM, 100% = cells with rucaparib alone
# [12] = at 0.00488 µM, OCI-C5x cells, without rucaparib
# [13] = at 0.00488 µM, OCI-P5x cells, with rucaparib 20 µM, 100% = cells with rucaparib alone
# [14] = at 0.00488 µM, OCI-P5x cells, without rucaparib
# [15] = at 0.0195 µM, OCI-C5x cells, with rucaparib 10 µM, 100% = cells with rucaparib alone
# [16] = at 0.0195 µM, OCI-C5x cells, without rucaparib
# [17] = at 0.0195 µM, OCI-P5x cells, with rucaparib 20 µM, 100% = cells with rucaparib alone
# [18] = at 0.0195 µM, OCI-P5x cells, without rucaparib
# [19] = at 0.0781 µM, OCI-C5x cells, with rucaparib 10 µM, 100% = cells with rucaparib alone
# [20] = at 0.0781 µM, OCI-C5x cells, without rucaparib
# [21] = at 0.0781 µM, OCI-P5x cells, with rucaparib 20 µM, 100% = cells with rucaparib alone
# [22] = at 0.0781 µM, OCI-P5x cells, without rucaparib
# [23] = at 0.313 µM, OCI-C5x cells, with rucaparib 10 µM, 100% = cells with rucaparib alone
# [24] = at 0.313 µM, OCI-C5x cells, without rucaparib
# [25] = at 0.313 µM, OCI-P5x cells, with rucaparib 20 µM, 100% = cells with rucaparib alone
# [26] = at 0.313 µM, OCI-P5x cells, without rucaparib
# [27] = at 1.25 µM, OCI-C5x cells, with rucaparib 10 µM, 100% = cells with rucaparib alone
# [28] = at 1.25 µM, OCI-C5x cells, without rucaparib
# [29] = at 1.25 µM, OCI-P5x cells, with rucaparib 20 µM, 100% = cells with rucaparib alone
# [30] = at 1.25 µM, OCI-P5x cells, without rucaparib
# [31] = at 5 µM, OCI-C5x cells, with rucaparib 10 µM, 100% = cells with rucaparib alone
# [32] = at 5 µM, OCI-C5x cells, without rucaparib
# [33] = at 5 µM, OCI-P5x cells, with rucaparib 20 µM, 100% = cells with rucaparib alone
# [34] = at 5 µM, OCI-P5x cells, without rucaparib
# Chain of NAD(+) hydrolase SARM1 (Homo sapiens) (Q6SZW1 whole entry, looked up): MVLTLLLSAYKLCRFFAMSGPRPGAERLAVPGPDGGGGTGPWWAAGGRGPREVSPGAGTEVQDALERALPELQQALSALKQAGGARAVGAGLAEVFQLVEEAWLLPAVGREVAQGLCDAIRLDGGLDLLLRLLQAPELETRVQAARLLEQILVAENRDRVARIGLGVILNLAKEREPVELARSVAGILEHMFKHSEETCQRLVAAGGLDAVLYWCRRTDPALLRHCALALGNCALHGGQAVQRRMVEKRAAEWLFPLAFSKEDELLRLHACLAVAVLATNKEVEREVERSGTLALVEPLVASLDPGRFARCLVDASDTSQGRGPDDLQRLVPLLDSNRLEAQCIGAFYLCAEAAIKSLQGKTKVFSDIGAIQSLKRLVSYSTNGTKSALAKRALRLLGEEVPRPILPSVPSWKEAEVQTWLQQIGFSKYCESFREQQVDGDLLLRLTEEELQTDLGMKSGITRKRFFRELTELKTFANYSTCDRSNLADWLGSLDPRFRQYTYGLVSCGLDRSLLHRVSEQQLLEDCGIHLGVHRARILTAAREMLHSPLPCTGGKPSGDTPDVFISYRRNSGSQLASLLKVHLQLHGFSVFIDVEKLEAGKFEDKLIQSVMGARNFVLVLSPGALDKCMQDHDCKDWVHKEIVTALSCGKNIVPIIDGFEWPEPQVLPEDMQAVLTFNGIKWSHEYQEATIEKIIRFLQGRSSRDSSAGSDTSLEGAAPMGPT
structure (smiles),measurement,setting,value
CC(=O)O[C@H]1C(=O)[C@@]2(C)C([C@H](OC(=O)c3ccccc3)[C@]3(O)C[C@H](OC(=O)[C@H](O)[C@@H](NC(=O)c4ccccc4)c4ccccc4)C(C)=C1C3(C)C)[C@]1(OC(C)=O)CO[C@@H]1C[C@H]2O (stereo partly specified),viability,[1]; [3],112%
same,viability,[1]; [4],129%
same,viability,[1]; [5],125%
same,viability,[1]; [6],125%
same,viability,[1]; [7],114%
same,viability,[1]; [8],121%
same,viability,[1]; [9],119%
same,viability,[1]; [10],123%
same,viability,[1]; [11],75.3% (active)
same,viability,[1]; [12],71.2% (active)
same,viability,[1]; [13],97.9% (active)
same,viability,[1]; [14],39.8% (active)
same,viability,[1]; [15],37% (active)
same,viability,[1]; [16],35.9% (active)
same,viability,[1]; [17],63.2% (active)
same,viability,[1]; [18],16.9% (active)
same,viability,[1]; [19],34.2% (active)
same,viability,[1]; [20],30.2% (active)
same,viability,[1]; [21],64.9% (active)
same,viability,[1]; [22],17.4% (active)
same,viability,[1]; [23],36.2% (active)
same,viability,[1]; [24],29.8% (active)
same,viability,[1]; [25],57.9% (active)
same,viability,[1]; [26],18.2% (active)
same,viability,[1]; [27],30% (active)
same,viability,[1]; [28],32.8% (active)
same,viability,[1]; [29],56.9% (active)
same,viability,[1]; [30],18.7% (active)
same,viability,[1]; [31],24.5% (active)
same,viability,[1]; [32],24.4% (active)
same,viability,[1]; [33],34.2% (active)
same,viability,[1]; [34],17% (active)
CCC(C)(C)C(=O)O[C@@H]1C[C@@H](C)C=C2C=C[C@H](C)[C@@H](CC[C@@H]3C[C@@H](O)CC(=O)O3)[C@H]21,viability,[1]; [3],109%
same,viability,[1]; [4],119%
same,viability,[1]; [5],102%
same,viability,[1]; [6],113%
same,viability,[1]; [7],108%
same,viability,[1]; [8],113%
same,viability,[1]; [9],110%
same,viability,[1]; [10],115%
same,viability,[1]; [11],112%
same,viability,[1]; [12],110%
same,viability,[1]; [13],96.9% (active)
same,viability,[1]; [14],110%
same,viability,[1]; [15],95.4% (active)
same,viability,[1]; [16],112%
same,viability,[1]; [17],94.2% (active)
same,viability,[1]; [18],101%
same,viability,[1]; [19],76.6% (active)
same,viability,[1]; [20],70.9% (active)
same,viability,[1]; [21],72.4% (active)
same,viability,[1]; [22],66.6% (active)
same,viability,[1]; [23],36% (active)
same,viability,[1]; [24],32% (active)
same,viability,[1]; [25],13.1% (active)
same,viability,[1]; [26],14.5% (active)
same,viability,[1]; [27],24.2% (active)
same,viability,[1]; [28],27.2% (active)
same,viability,[1]; [29],7.81% (active)
same,viability,[1]; [30],7.43% (active)
same,viability,[1]; [31],8.07% (active)
same,viability,[1]; [32],7.81% (active)
same,viability,[1]; [33],5.14% (active)
same,viability,[1]; [34],3.59% (active)
CC(C)CC(CC(=O)NO)C(=O)N[C@@H](Cc1ccc2ccccc2c1)C(=O)N[C@@H](C)C(=O)NCCN (stereo partly specified),viability,[1]; [3],123%
same,viability,[1]; [4],120%
same,viability,[1]; [5],90.2% (active)
same,viability,[1]; [6],101%
same,viability,[1]; [7],111%
same,viability,[1]; [8],110%
same,viability,[1]; [9],88.9% (active)
same,viability,[1]; [10],99.8% (active)
same,viability,[1]; [11],123%
same,viability,[1]; [12],118%
same,viability,[1]; [13],92% (active)
same,viability,[1]; [14],94.4% (active)
same,viability,[1]; [15],123%
same,viability,[1]; [16],120%
same,viability,[1]; [17],84.6% (active)
same,viability,[1]; [18],100% (active)
same,viability,[1]; [19],132%
same,viability,[1]; [20],102%
same,viability,[1]; [21],90% (active)
same,viability,[1]; [22],92.6% (active)
same,viability,[1]; [23],114%
same,viability,[1]; [24],114%
same,viability,[1]; [25],91.3% (active)
same,viability,[1]; [26],92.3% (active)
same,viability,[1]; [27],134%
same,viability,[1]; [28],112%
same,viability,[1]; [29],85.1% (active)
same,viability,[1]; [30],86% (active)
same,viability,[1]; [31],112%
same,viability,[1]; [32],110%
same,viability,[1]; [33],78.6% (active)
same,viability,[1]; [34],88.3% (active)
CC1(C)C=C(CN2C/C(=C/c3ccc(F)cc3)C(=O)/C(=C/c3ccc(F)cc3)C2)C(C)(C)N1O,viability,[1]; [3],136%
same,viability,[1]; [4],110%
same,viability,[1]; [5],90.6% (active)
same,viability,[1]; [6],90.1% (active)
same,viability,[1]; [7],117%
same,viability,[1]; [8],106%
same,viability,[1]; [9],80% (active)
same,viability,[1]; [10],81.9% (active)
same,viability,[1]; [11],131%
same,viability,[1]; [12],112%
same,viability,[1]; [13],74.5% (active)
same,viability,[1]; [14],83.8% (active)
same,viability,[1]; [15],127%
same,viability,[1]; [16],112%
same,viability,[1]; [17],71% (active)
same,viability,[1]; [18],81.9% (active)
same,viability,[1]; [19],124%
same,viability,[1]; [20],117%
same,viability,[1]; [21],102%
same,viability,[1]; [22],106%
same,viability,[1]; [23],125%
same,viability,[1]; [24],109%
same,viability,[1]; [25],96.7% (active)
same,viability,[1]; [26],103%
same,viability,[1]; [27],127%
same,viability,[1]; [28],118%
same,viability,[1]; [29],102%
same,viability,[1]; [30],105%
same,viability,[1]; [31],124%
same,viability,[1]; [32],115%
same,viability,[1]; [33],55.9% (active)
same,viability,[1]; [34],97.4% (active)
Cc1cc2c(C(=O)NC[C@H](C)c3ccccc3)c(O)c(O)cc2c(O)c1-c1c(C)cc2c(C(=O)NC[C@H](C)c3ccccc3)c(O)c(O)cc2c1O,viability,[1]; [3],120%
same,viability,[1]; [4],108%
same,viability,[1]; [5],99.3% (active)
same,viability,[1]; [6],89.3% (active)
same,viability,[1]; [7],132%
same,viability,[1]; [8],116%
same,viability,[1]; [9],98.5% (active)
same,viability,[1]; [10],89.2% (active)
same,viability,[1]; [11],128%
same,viability,[1]; [12],110%
same,viability,[1]; [13],97.9% (active)
same,viability,[1]; [14],91.4% (active)
same,viability,[1]; [15],124%
same,viability,[1]; [16],116%
same,viability,[1]; [17],102%
same,viability,[1]; [18],91.3% (active)
same,viability,[1]; [19],122%
same,viability,[1]; [20],110%
same,viability,[1]; [21],105%
same,viability,[1]; [22],95.4% (active)
same,viability,[1]; [23],119%
same,viability,[1]; [24],106%
same,viability,[1]; [25],96.3% (active)
same,viability,[1]; [26],93.3% (active)
same,viability,[1]; [27],123%
same,viability,[1]; [28],106%
same,viability,[1]; [29],99.6% (active)
same,viability,[1]; [30],91.3% (active)
same,viability,[1]; [31],15.2% (active)
same,viability,[1]; [32],17.1% (active)
same,viability,[1]; [33],2.71% (active)
same,viability,[1]; [34],9.17% (active)
CC(=O)OCC(=O)[C@@]1(O)CC[C@H]2[C@@H]3CCC4=CC(=O)C=C[C@]4(C)[C@@]3(Cl)[C@@H](Cl)C[C@@]21C,remaining NAD,[2],10 nM
